Results: PubChem BioAssay (Tox21)
Results filed as inconclusive are left out. Active and inactive are the calls of the source. Calls follow the shape of the full dose curve.

Molecular target: 5-hydroxytryptamine receptor 2A (Homo sapiens) (UniProt P28223)
Test: 5-hydroxytryptamine receptor 2A (HTR2A) small molecule antagonists, cell-based qHTS assay (AID 1963586); also: nearly all actives have a fitted effect of over 45% in size
Settings: HTR2A-CHO cells, DOI-induced calcium flux, fluorescence; series mostly up to 61.5 µM; activity, negative = inhibition: at the top concentration
Description: National Center for Advancing Translational Sciences [NCATS]
Division of Preclinical Innovation [DPI]
U.S. Environmental Protection Agency [EPA]
National Institutes of Environmental Health Sciences [NIEHS]
National Toxicology Program [NTP]
U.S. Food and Drug Administration [FDA]
The HTR2A receptor is a subtype of the 5-HT2 receptor that belongs to the serotonin receptor family and is a G protein-coupled receptor (GPCR). The HTR2A-CHO cell line stably expressing human 5-hydroxytryptamine receptor 2A (HTR2A) can be used for screening antagonists of interactions between 5-HT2 and its ligands. The HTR2A-CHO calcium flux assay is a homogeneous fluorescence-based assay for detecting the intracellular calcium level using FDSS kinetic plate reader system.
Tox21 Assay Protocol Summary:
HTR2A-CHO cells were dispensed at 2000 cells/3uL/well in 1536-well black-clear bottom plates using a Multidrop Dispenser. After the assay plates were incubated at a 37 C/5% CO2 incubator for 18 h, 3 uL of Dye Loading Buffer was transferred to the assay plate by a Flying Reagent Dispenser. The assay plates were incubated at 37 C for 1h. For antagonist mode, 23 nL of compounds dissolved in DMSO, positive controls or DMSO only was transferred to the assay plate by a pin tool. After 5 min incubation at room temperature, 1.5 uL of 4-Iodo-2,5-dimethoxy-alpha-methylbenzeneethanamine hydrochloride (DOI) at 4nM was added to each well. The fluorescence intensity in the plates was measured using FDSS 7000EX kinetic plate reader for 3 min at 1 sec intervals.
% is scaled to controls: 0 for no effect and ±100 for the full control effect; potency is read from the fitted curve at half-maximal effect.

Chain of 5-hydroxytryptamine receptor 2A (Homo sapiens) (P28223 whole entry, looked up): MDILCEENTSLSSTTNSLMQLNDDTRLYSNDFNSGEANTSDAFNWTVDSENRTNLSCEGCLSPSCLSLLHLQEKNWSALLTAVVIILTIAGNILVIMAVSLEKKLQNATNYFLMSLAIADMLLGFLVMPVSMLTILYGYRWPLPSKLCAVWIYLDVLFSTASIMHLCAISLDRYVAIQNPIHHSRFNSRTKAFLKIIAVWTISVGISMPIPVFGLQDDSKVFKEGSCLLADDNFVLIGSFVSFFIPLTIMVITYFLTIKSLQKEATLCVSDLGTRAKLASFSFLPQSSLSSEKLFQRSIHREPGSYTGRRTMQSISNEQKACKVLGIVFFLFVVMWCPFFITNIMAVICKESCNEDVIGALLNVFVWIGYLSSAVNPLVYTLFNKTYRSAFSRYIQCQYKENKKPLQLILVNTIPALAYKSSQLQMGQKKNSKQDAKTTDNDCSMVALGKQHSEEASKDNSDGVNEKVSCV

Row | Structure (SMILES) | activity, negative = inhibition | Potency
1 | CC(C)=CCC/C(C)=C\C#N | 4.96% (inactive) | –
2 | COc1ccc(NS(=O)(=O)c2ccc(N)cc2)nn1 | -21.7% [at 28.5 µM] (inactive) | –
3 | O=C(NCCO[N+](=O)[O-])c1cccnc1 | 17.8% [at 28.5 µM] (inactive) | –
4 | O=C(CCCl)NCCc1ccccc1 | 21.3% [at 28.5 µM] (inactive) | –
5 | OCCN(CCO)c1ccccc1 | 2.41% (inactive) | –
6 | CCCCCCCCCCCCCCC1CO1 (stereo not given) | -16.2% (inactive) | –
7 | CCOC(C)=O | -6.63% (inactive) | –
8 | CCC1NC(=O)c2cc(S(N)(=O)=O)c(Cl)cc2N1 (stereo not given) | 3.07% [at 28.5 µM] (inactive) | –
9 | CCCCOC(=O)/C=C\C(=O)OCCCC | -26.5% (inactive) | –
10 | CCOC(=O)C(C)O (stereo not given) | 3.54% (inactive) | –
11 | O=C(CCc1ccc(O)cc1)c1c(O)cc(O)cc1O | – | 38.4 µM (active)
12 | CC(CC(=O)O)CC(C)(C)C (stereo not given) | -23.7% (inactive) | –
13 | BrC(Br)C(Br)Br | 0.996% (inactive) | –
14 | Nc1c(Cl)cc(Cl)cc1Cl | -11.5% (inactive) | –
15 | CCN(CC)c1ccc(C=O)cc1 | 2.97% (inactive) | –
16 | O=C1N(c2ccccc2)c2ccccc2C1(Cc1ccncc1)Cc1ccncc1 | 4.08% [at 28.5 µM] (inactive) | –
17 | O=C(O)CCN(C1(C(=O)NO)CCCC1)S(=O)(=O)c1ccc(Oc2ccc(F)cc2)cc1 | 4.46% (inactive) | –
18 | CCCC(C)c1ccccc1O (stereo not given) | -28.3% (inactive) | –
19 | CC/C=C(\C)C=O | 11.5% (inactive) | –
20 | CCCCCCCCCCCCCCBr | 22.2% (inactive) | –

Row | Structure (SMILES) | activity, negative = inhibition | Potency
21 | O=S(=O)(Cl)c1c(Cl)cccc1Cl | -11.2% (inactive) | –
22 | Nc1ccc2cc(S(=O)(=O)O)ccc2c1 | 11.6% (inactive) | –
23 | CCOC(=O)CC | 40.4% (inactive) | –
24 | CCCCCCCCCCOc1cc2c(=O)c(C(=O)OCC)c[nH]c2cc1OCC | 23.4% [at 5.62 µM] (inactive) | –
25 | C=CC(=O)OCC(Br)CBr (stereo not given) | 0.311% (inactive) | –
26 | COC[C@H](c1ccc(C(F)(F)F)cc1)N1CCN(C2(C)CCN(C(=O)c3c(C)ncnc3C)CC2)C[C@H]1C | 33.6% [at 28.5 µM] (inactive) | –
27 | N[C@H]1CN(c2c(F)cc3c(=O)c(C(=O)O)cn(C4C[C@H]4F)c3c2Cl)CC12CC2 (stereo not given in full) | -17.9% [at 28.5 µM] (inactive) | –
28 | Nc1nc(-c2ccccc2)c(Br)c(=O)[nH]1 | -33.4% [at 28.5 µM] (inactive) | –
29 | CC1(C)CCC(C)(C)c2cc(NC(=O)c3ccc(C(=O)O)cc3)ccc21 | -23.7% [at 28.5 µM] (inactive) | –
30 | CNc1c2c(nn1C)CCCC2 | 6.99% [at 28.5 µM] (inactive) | –
31 | CC(C)CCCC(C)(C)O | -12.7% (inactive) | –
32 | C#CC(C)N(C)C(=O)Nc1ccc(Cl)cc1 (stereo not given) | 16.3% (inactive) | –
33 | O=c1cccccc1O | 1.63% (inactive) | –
34 | CC(=O)CC(=O)OC(C)(C)C | -0.318% (inactive) | –
35 | Cc1nc(-c2ccc(OCC(C)C)c(C#N)c2)sc1C(=O)O | 48.2% [at 28.5 µM] (inactive) | –
36 | N#CSc1ccc(N)c([N+](=O)[O-])c1 | 5.22% (inactive) | –
37 | CN(C)CCC=C1c2ccccc2C=Cc2ccccc21 | – | 0.818 µM (active)
38 | CCCCCCCCCCCC(=O)Cl | 2.99% (inactive) | –
39 | CO[C@@H]1[C@@H](OC(N)=O)[C@@H](O)[C@H](Oc2ccc3c(O)c(NC(=O)c4ccc(O)c(CC=C(C)C)c4)c(=O)oc3c2C)OC1(C)C | 4.45% [at 28.5 µM] (inactive) | –
40 | Nc1c2c(nc3ccccc13)CCCC2O (stereo not given) | 11.1% [at 28.5 µM] (inactive) | –
